Laboratory results: PMC5540273 (PLoS ONE, 2017)
pKd: −log10 of the molar value.
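Also: kd values determined as follow-up on hits from a single-replicate KINOMEscan panel screen.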

Each compound was assayed on PDGFRA.
Work on `Cc1ccc(NC(=O)c2cccc(C#N)c2)cc1-c1ccc(C(=O)Nc2ccncc2)cc1` [GSK1398463] yielded a pKd of 6.77. `O=C(Nc1ccccc1)Nc1ccc(Oc2ccc3nccn3n2)cc1` gave a pKd of 7.15. `Cn1ccc2ncnc(Oc3ccc(NC(=O)Nc4cccnc4)c(Cl)c3)c21` gave a pKd of 6.96.

The compounds below were run on PDGFRB.
`Cc1ccc(NC(=O)c2cccc(C#N)c2)cc1-c1ccc(C(=O)Nc2ccncc2)cc1` [GSK1398463] showed a pKd of 7.89. `COc1ccc(NC(=O)Nc2ccc(C)c(-c3ccc(C(=O)Nc4ccncc4)cc3)c2)cc1` [GSK1398475] gave a pKd of 7.32. Work on `O=C(Nc1ccccc1)Nc1ccc(Oc2ccc3nccn3n2)cc1` yielded a pKd of 7.21. With `O=C(Nc1n[nH]c2nc(-c3ccco3)c(Br)cc12)c1ccc(CN2CCCC2)cc1.O=C(O)[C@H](O)[C@@H](O)C(=O)O` [SB-742352] the pKd was 7.17. For `CC(=O)Nc1n[nH]c2ncc(-c3ccccc3)cc12` [SB-548492], the pKd was 6.57. In the case of `COc1cc2c(Nc3cccc(NC(=O)c4ccccc4)c3)ncnc2cc1OCCCN1CCOCC1` [GSK223810], the pKd was 6.25. `Cn1ccc2ncnc(Oc3ccc(NC(=O)Nc4cccnc4)c(Cl)c3)c21` showed a pKd of 7.02.

Each compound was assayed on PDPK1.
`CC(C)(C)OC(=O)NC1CCCN(c2cc(-c3ccc4c(N)n[nH]c4c3)nc(N)n2)C1` (centres unmarked) [GSK2286096] was tested, and the pKd was 7.43. For `CSc1ccc(NC2=C(c3ccccc3Cl)C(=O)NC2=O)cc1` [SB-342411], the pKd was under 5.00. `Nc1nc(-c2ccc3c(N)n[nH]c3c2)cc(N2CCCCC2)n1` [GSK2228768] was tested, and the pKd was 6.27. With `COc1cc2c(Nc3cccc(NC(=O)c4ccccc4)c3)ncnc2cc1OCCCN1CCOCC1` [GSK223810] the pKd was under 5.00.
